The whole screen tested about 360,000 compounds, of which about 9,100 (2.5%) were called active. Another 4% or so got no clear call; they are omitted. For the sample, actives were picked, then their nearest neighbours and some compounds at random. A number with no mark means an inactive call. Cut-off read from the data, not from the text of the source: active = max response below about -50%; inconclusive = no clear call, values can overlap the other calls; inactive = above that.
% is set by controls: 0 for no effect and ±100 for the full control effect.

Chain of D(3) dopamine receptor (Homo sapiens) (P35462 whole entry, looked up): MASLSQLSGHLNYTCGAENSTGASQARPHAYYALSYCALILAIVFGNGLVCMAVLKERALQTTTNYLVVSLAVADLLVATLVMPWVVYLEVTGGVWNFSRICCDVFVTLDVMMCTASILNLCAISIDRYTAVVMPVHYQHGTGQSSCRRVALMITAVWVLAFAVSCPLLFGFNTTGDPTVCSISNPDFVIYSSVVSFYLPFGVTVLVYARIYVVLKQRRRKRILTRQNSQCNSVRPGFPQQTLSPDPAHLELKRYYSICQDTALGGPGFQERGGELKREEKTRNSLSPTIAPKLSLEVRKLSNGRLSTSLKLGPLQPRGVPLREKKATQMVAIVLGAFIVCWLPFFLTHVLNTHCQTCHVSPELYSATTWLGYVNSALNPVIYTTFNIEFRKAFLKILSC

The experiment addresses D(3) dopamine receptor (Homo sapiens) (UniProt P35462). Briefly: qHTS of D3 Dopamine Receptor Antagonist: qHTS. To be noted: D3R cells, DiscoveRx beta-arrestin luminescence, antagonist mode; hits give low values. In outline: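 Cells expressing the human receptor were seeded at 1500 cells/well, incubated overnight at 37 degrees C in 5% CO2, then exposed to library compounds with dopamine controls for 90 minutes at 37 degrees C before luminescent detection.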
With `CC1=C(C(=O)N(C)C)CC(CC(=O)NCCN2CCOCC2)C(=O)N1Cc1ccccc1` (stereo unspecified), the max response, negative = inhibition is -7.58%.
In the case of `CC(C)(C)N(CC#CCC(O)(c1ccccc1)C1CCCC1)CCO` (stereo unspecified), the max response, negative = inhibition is 11.7%.
Next, `CCOc1ccccc1NC(=O)Nc1cc(OC)ccc1OC`: -69.8% (active).
The figure for `Nc1ncnc2c1ncn2[C@@H]1O[C@H](C(=O)N2CCCN(Cc3ccccc3F)CC2)[C@@H](O)[C@H]1O` is 15%; for `COC(=O)c1cc(S(=O)(=O)NC2CCN(Cc3ccccc3)CC2)cn1C` it is 11.7%.
As to `O=C(/C=C\c1ccc2c(c1)OCO2)NC1(C(=O)Nc2ccc3c(c2)OCCO3)CCCCC1`, the max response, negative = inhibition is -59.6% (active).
Next, `CC1CCc2[nH]c3ccc(C(=O)N(C)CC(=O)Nc4cccc(F)c4)cc3c2C1` (stereo unspecified): 3.28%.
On to `COc1ccccc1N1CCN(c2ccc([N+](=O)[O-])nc2)CC1`, for which the max response, negative = inhibition was 5.81%.
The figure for `C=C1C(=O)[C@]23C[C@H]1CCC2[C@@]1(C)C(C[C@@H]3O)[C@](C)(C(=O)O)CC[C@@H]1O` (stereo partly specified) is -16.7%; for `COc1cc2c(cc1OC)C(Nc1ccc(S(N)(=O)=O)cc1)=NC(C)(C)C2` it is 3.38%.
The figure for `O=C1[C@H]2[C@@H](c3ccc(F)cc3)N3C(=O)N(c4ccc(C(F)(F)F)cc4)C(=O)[C@@]3(Cc3ccccc3)[C@H]2C(=O)N1C1CCCCC1` is -13.4%; for `Cc1noc(C)c1C(=O)N1CCC1(C)C(=O)NS(=O)(=O)c1ccc(C#N)cc1` (stereo unspecified) it is 13.1%; for `COC(=O)c1ccc(CN2CCC(CO)(Cc3ccc(OC)cc3)CC2)cc1` it is -62.3% (active).
Next, `COc1cccc(-c2cnc3c(NC(C)=O)cc(-c4cccc(NC(C)=O)c4)cn23)c1`: 43.1%; `CCCCCn1nnnc1-c1nc2cc3ccccc3cc2[nH]c1=O`: -8.12%.
Turning to `O=C(Nc1ccccc1)N1CCN(Cc2ccccc2)CC1`, the max response, negative = inhibition was -70.6% (active).
Next, `Cc1nc2ccccn2c(=O)c1NC(=O)c1ccc(Br)o1`: 0%; `COC(=O)[C@]12CCCCC=C1N(Cc1ccco1)C(=O)[C@H](CC(=O)NCCCCc1ccccc1)C2`: -9.24%.
Next, `COc1ccc(C(CNC(=O)COc2ccccc2OC)N2CCCCC2)cc1` (stereo unspecified): -53.8% (active); `CC[C@]12c3[nH]c4ccc(Cl)cc4c3CCN1C(=O)[C@@H](CC(=O)NCCN1CCOCC1)C[C@@H]2C(=O)N1CCN(C(=O)C2CC2)CC1`: 6.27%.
Next, `CC(=O)Nc1cccc(Nc2ccc(C#N)cc2)c1`: 1.07%; `O=C(Nc1ccc(Sc2ccc(Br)cc2)cc1)c1ccco1`: 17.2%; `Cc1ccccc1-c1n[nH]c(=S)n1/N=C/c1ccc(-c2ccccc2Br)o1`: -16.9%.
With `CC(=O)c1cccc(-c2cnc3c(NC=O)cc(-c4ccccc4Oc4ccccc4)cn23)c1`, the max response, negative = inhibition is 31%.
Consider `CCCNC(=O)c1cc(C2CCCCN2S(=O)(=O)c2ccc(C#N)cc2)on1` (stereo unspecified), for which the max response, negative = inhibition is 15.7%.
Next, `COc1ccccc1C(=O)Nc1ccc(NC(=O)c2ccco2)c(C)c1`: 2.58%.
Regarding `O=C(C(=O)N1CCC(c2ccccc2)CC1)c1ccccc1`, the max response, negative = inhibition was 11.8%.
Next, `CCn1c(SCC(=O)N2CCCC2=O)nc2ccccc21`: 7.76%.
The figure for `Cc1nc2c(OCc3ccc(Cl)cc3)cccn2c1N(C)Cc1cccs1` is -0.327%; for `CCCCn1nnnc1C1(C)CCC(=O)N1Cc1ccc(OC)c(OC)c1` (stereo unspecified) it is 27.1%; for `O=C(c1ccco1)N1CCN(CCOc2ccccc2)CC1` it is -16.8%.
As to `COc1cccc(-c2cc(NC(C)=O)c3ncc(-c4cccc(C(C)=O)c4)n3c2)c1`, the max response, negative = inhibition is 4.06%.
The figure for `Cn1nnnc1SCC(=O)N1CCN(C(c2ccccc2)c2ccccc2)CC1` is 2.83%; for `CC(=O)Nc1ccc(-c2ccnc3c2CC(C(=O)NC(C)C)O3)cc1` (stereo unspecified) it is 23.5%; for `Cc1ccc(-c2cnc(C(O)c3cccc(C)c3C)[nH]2)cc1` (stereo unspecified) it is -20.7%.
The figure for `O=C(CSc1nnc(-c2cccnc2)n1Cc1ccco1)c1ccc(Cl)c(Cl)c1` is 25.5%.
Next, `COc1ccc([C@H]2CC(=O)C=C(c3ccc(CO)cc3)C2)cc1`: 3.98%; `O=[N+]([O-])c1cc(Cl)cc(/C=N/NC(=S)Nc2cc(S(=O)(=O)N3CCOCC3)ccc2Cl)c1O`: -50.3% (active); `CCOc1ccc(C(=O)Nc2nccs2)cc1[N+](=O)[O-]`: 2.71%.
In the case of `COc1ccc(CNC(=O)c2ccc(-c3cccnc3)c3ccoc23)cc1OC`, the max response, negative = inhibition is 57.4%.
Next, `CCN1CCN(C(c2cccnc2)c2cc(Cl)c3cccnc3c2O)CC1` (stereo unspecified): -91.7% (active).
For `COC(=O)c1ccc2nc(-c3cccc(Br)c3)c(Cc3ccccc3C(F)(F)F)n2c1`, the max response, negative = inhibition was 0%.
The figure for `CN(c1ccccc1)S(=O)(=O)c1ccc(C(=O)NCc2cccnc2)cc1` is -14.9%.
The figure for `COC(=O)C[C@@H]1C=C[C@@H](NS(=O)(=O)c2cccc(OC)c2)[C@@H](CO)O1` is 3.79%; for `COc1ccc(CC(N)c2csc(NC(=O)NC(c3ccccc3)c3ccccc3)n2)cc1` (stereo unspecified) it is -20.6%; for `Nc1nnc(SCC(=O)Nc2ccc3nc(SCC(=O)Nc4ccccc4)sc3c2)s1` it is 0.758%.
Next, `OC(COc1ccccc1)CN1CCN(c2cccc(Cl)c2)CC1` (stereo unspecified): -51.8% (active); `CC(C(=O)O)n1cnc2sc3c(c2c1=O)CCCC3` (stereo unspecified): 20%.
On to `CN(Cc1ccccc1F)C(=O)C(Cc1ccccc1)NC(=O)c1ccccc1` (stereo unspecified), for which the max response, negative = inhibition was 41.6%.
Take `C[C@@H]1CN([C@H](C)CO)S(=O)(=O)c2ccc(C#CC3CCCCC3)cc2O[C@H]1CN(C)C(=O)Cc1ccncc1`: the max response, negative = inhibition is -18.9%.
The figure for `CNC(=O)C1CN(C(=O)c2cccc(S(=O)(=O)N3CCc4ccccc43)c2)c2ccccc2O1` (stereo unspecified) is -27.2%; for `COc1ccc(/C=N/N=C/c2c[nH]c(=O)c(C#N)c2Nc2ccccc2)cc1` it is 23.9%; for `CCC(C(=O)NC(C)(C)C)n1c(-c2ccccc2)nc2ccccc21` (stereo unspecified) it is 0.73%.
The figure for `CN1OC[C@@H]2CN(C(=O)c3ccc(-c4ccccc4)cc3)[C@H](c3ccc(-c4cccc(F)c4)cc3)C[C@@H]21` is -51.6% (active).
As to `CCOC(=O)CCC(=O)OCC(=O)NC(C)C1CC2CCC1C2` (stereo unspecified), the max response, negative = inhibition is -55.1% (active).
`CCN1CCN(C(=O)c2ccccc2N(C)S(=O)(=O)c2ccc(C)cc2)CC1`: the max response, negative = inhibition is -77.3% (active).
Take `CCOc1cc2[nH]c(=O)n(Cc3ccc(C(=O)NCCCN4CCCC4=O)cc3)c(=O)c2cc1OCC`: the max response, negative = inhibition was 6.17%.
Next, `CCOc1ccc(CCN2C(=O)c3cccnc3C2=O)cc1OCC`: -22%; `CC1=C(C(=O)Nc2cccc(C(=O)NCC(C)c3ccccc3)c2)SCCO1` (stereo unspecified): 104%; `CC1(C(=O)NCc2ccc3c(c2)OCO3)CCN1C(=O)Cc1cccs1` (stereo unspecified): 27.8%.
The figure for `CCCC(=O)N1CCC1(C)C(=O)Nc1ccc(-n2cncn2)cc1` (stereo unspecified) is -18.5%.
Take `Cc1ccc(S(=O)(=O)N2C[C@@H](C)[C@]3(C2)[C@H](O)[C@H](OC(=O)NCc2ccccc2)C[C@H]2C(=O)N(c4ccccc4)C(=O)[C@H]23)cc1`: the max response, negative = inhibition was 18.6%.
Next, `CC(=NNC(N)=O)C1CC2CCC1CC2` (stereo unspecified): 16.7%; `O=C(Nc1ccc(F)cc1F)N1CCCN(CCOc2ccccc2)CC1`: -70.2% (active).
Consider `CCOC(=O)C1Sc2[nH]c(=O)sc2C(c2ccc(Cl)cc2)C1C(=O)OCC` (stereo unspecified), for which the max response, negative = inhibition is -67.4% (active).
The figure for `CC1(C(=O)NCc2ccc3c(c2)OCO3)CCN1CCc1ccccc1` (stereo unspecified) is -10.3%; for `CCOC(=O)CNC(=O)CSc1nnc(-c2cccc(OC)c2)n1CC` it is 0%.
For the compound `O=C(NCCN1CCOCC1)c1ccc2c(c1)N(Cc1cccc(Cl)c1)C(=O)c1ccccc1S2(=O)=O`, the max response, negative = inhibition is -29.4%.
Next, `CN1CCn2cnc(C(=O)NCC(=O)OC(C)(C)C)c2C1=O`: -5.8%; `CC1CCCCC1NC(=O)/C(C#N)=C/C=C/c1ccccc1[N+](=O)[O-]` (stereo unspecified): -12.8%.
Take `CCOC(=O)C=Cc1ccc(C(=O)OCC)[nH]1`: the max response, negative = inhibition was 20.2%.
The figure for `COc1ccc(C(O)c2nc(-c3ccc4c(c3)OCO4)cs2)cc1` (stereo unspecified) is 4.32%.
Next, `Cc1cc2oc(C(=O)Nc3c(C)n(C)n(-c4ccccc4)c3=O)c(C)c2cc1Cl`: -21.8%; `COc1cc2[nH]c(=O)n(CCC(=O)NC3CCN(Cc4ccccc4)CC3)c(=O)c2cc1OC`: -7.24%.
Next, `O=C(CN1CCN(Cc2ccccc2)CC1)Nc1ccc(F)c(F)c1`: -16.4%; `COc1ccc(N2CCN(Cc3ccc(Br)s3)CC2)cc1`: -54.8% (active); `CC1(C(=O)NS(=O)(=O)c2ccccc2)CCN1C(=O)Cc1ccc(-c2ccccc2)cc1` (stereo unspecified): -7.77%.
Consider `COC(=O)c1ccc(Oc2nc(Nc3ccc(F)cc3)nc(N3CCCC3)n2)cc1`, for which the max response, negative = inhibition was -22.6%.
The figure for `O=C(Nc1ccc(Cl)cc1)c1csc([C@H]2C[C@H](O)[C@@H](CO)O2)n1` is 0%; for `CC(C)Oc1cc(F)ccc1-c1cc(C(=O)Nc2cccc(Cl)c2)[nH]n1` it is 0%.
The figure for `COc1ccc2[nH]cc(/C=C(/C#N)S(=O)(=O)c3ccccc3)c2c1` is -50.9% (active); for `CN(C)c1cccc(NC(=O)c2ccc(-c3ccc(F)c(F)c3)c3ccoc23)c1` it is -0.987%.
The figure for `COc1ccc(NC(=S)N2CCC(NC(=O)c3cccc(F)c3)CC2)cc1` is -3.67%; for `CC(=O)c1ccc(-c2cnc3c(NC=O)cc(-c4cccc(NS(C)(=O)=O)c4)cn23)cc1` it is 127%.
As to `CC(=O)C1=CCC(c2ccccc2)N(S(=O)(=O)c2ccc(C)cc2)C1` (stereo unspecified), the max response, negative = inhibition is 0%.
Next, `FC(F)(F)c1nc(-c2ccccc2)ncc1-c1nnnn1-c1ccccc1`: 16.8%.
